{
  "source": "the antibiotic and cytotoxicity screens of Wong et al. (2023)",
  "note": "The whole screen tested about 39,000 compounds, of which about 1,500 (3.8%) were called active. The list comes from a sample in which actives are over-represented; it also holds similar structures and randomly drawn compounds.",
  "data": [
    {"system": "HSkMC (human skeletal muscle cells)", "experiment": "cytotoxicity call (relative viability < 0.9)", "conditions": "10 µM", "values": [
      {"compound": "C[C@H](CO)N1C[C@H](C)[C@@H](CN(C)Cc2ccc(-c3ccccc3)cc2)Oc2ccc(NC(=O)Nc3ccccc3)cc2CC1=O", "cytotoxicity call": "inactive"},
      {"compound": "COCC(=O)N(C)C[C@H]1Oc2cc(C#CCN(C)C)ccc2S(=O)(=O)N([C@H](C)CO)C[C@H]1C", "cytotoxicity call": "inactive"},
      {"compound": "C[C@H]1O[C@@H](O[C@H]2[C@@H](O)C[C@H](O[C@H]3[C@@H](O)C[C@H](O[C@H]4CC[C@@]5(C)[C@H](CC[C@@H]6[C@@H]5C[C@@H](O)[C@]5(C)[C@@H](C7=CC(=O)OC7)CC[C@]65O)C4)O[C@@H]3C)O[C@@H]2C)C[C@H](O)[C@@H]1O", "cytotoxicity call": "active"},
      {"compound": "C[C@H](CO)N1C[C@H](C)[C@H](CN(C)S(=O)(=O)c2ccc(Cl)cc2)Oc2ccc(NC(=O)CCN3CCOCC3)cc2CC1=O", "cytotoxicity call": "inactive"},
      {"compound": "C[C@@H]1CN([C@@H](C)CO)C(=O)c2cc(NC(=O)NC3CCCCC3)ccc2O[C@@H](C)CCCCO[C@@H]1CN(C)Cc1ccc(C(F)(F)F)cc1", "cytotoxicity call": "inactive"},
      {"compound": "C[C@@H]1CN([C@H](C)CO)C(=O)c2cc(NC(=O)CCN3CCOCC3)ccc2O[C@@H]1CN(C)CC1CC1", "cytotoxicity call": "inactive"},
      {"compound": "O=C(NCC(F)(F)F)[C@@H]1[C@@H](CO)[C@@H]2Cn3c(cccc3=O)[C@H]1N2C(=O)C1CCC1", "cytotoxicity call": "inactive"},
      {"compound": "C[C@H]1CN([C@@H](C)CO)C(=O)Cc2cc(NC(=O)Nc3ccc(C(F)(F)F)cc3)ccc2O[C@@H]1CN(C)Cc1ccncc1", "cytotoxicity call": "inactive"},
      {"compound": "NC(=O)N1C(=O)[C@H]2[C@H](C1=O)[C@H]1C=C(CCCO)[C@@H]2[C@H](c2ccc(CN3CCCC3)cc2)N1Cc1sc2ccccc2c1Cl", "cytotoxicity call": "inactive"},
      {"compound": "CN1CCN(c2ccc(OC(F)(F)F)c(Nc3ncc4c(n3)-c3c(c(C(N)=O)nn3CCO)CC4)c2)CC1", "cytotoxicity call": "active"},
      {"compound": "C[C@@H]1CN([C@H](C)CO)C(=O)c2cccc(NC(=O)Nc3cccc4ccccc34)c2O[C@H]1CN(C)C(=O)Nc1ccc(C(F)(F)F)cc1", "cytotoxicity call": "inactive"},
      {"compound": "C[C@@H]1CN([C@@H](C)CO)C(=O)c2cccc(NC(=O)c3cnccn3)c2O[C@@H]1CN(C)S(=O)(=O)c1ccccc1", "cytotoxicity call": "inactive"},
      {"compound": "NCC[C@@H]1CC[C@@H](NC(=O)C2CCCCC2)[C@@H](CO)O1", "cytotoxicity call": "inactive"},
      {"compound": "COc1ccccc1-c1cccc(-c2nc(C(=O)Nc3nccs3)cc3c2[C@@H](CCO)N(C(=O)CC2CC2)C3)c1", "cytotoxicity call": "inactive"},
      {"compound": "O=C(C[C@@H]1CC[C@@H](NC(=O)Cc2ccccn2)[C@H](CO)O1)NCCc1ccncc1", "cytotoxicity call": "inactive"},
      {"compound": "C[C@H]1CC=CC[C@H](c2cccc(Cl)c2)NC(=O)[C@@H](Cc2ccccc2)N(C)C(=O)c2ccccc2O1", "cytotoxicity call": "inactive"},
      {"compound": "O=C(C[C@H]1CC[C@H]2[C@@H](COC[C@@H](O)CN2C(=O)Nc2cccc(F)c2)O1)NCc1ccccc1Cl", "cytotoxicity call": "inactive"},
      {"compound": "C[C@H](CO)N1C[C@H](C)[C@H](CN(C)C(=O)Nc2ccccc2)OCCCC[C@H](C)Oc2ccc(NS(=O)(=O)c3ccc(Cl)cc3)cc2C1=O", "cytotoxicity call": "inactive"},
      {"compound": "O[C@H]1[C@H](O)[C@@H](O)[C@H](O)[C@H](O)[C@H]1O", "cytotoxicity call": "inactive"},
      {"compound": "C[C@@H]1CN([C@H](C)CO)C(=O)Cc2cc(NS(=O)(=O)c3ccccc3)ccc2O[C@@H]1CN(C)Cc1ccc(Oc2ccccc2)cc1", "cytotoxicity call": "active"},
      {"compound": "C/C1=C2/[N]([Co+][OH])[C@H]([C@H](CC(N)=O)[C@@]2(C)CCC(=O)NC[C@@H](C)OP(=O)(O)O[C@H]2[C@@H](O)[C@@H](n3cnc4cc(C)c(C)cc43)O[C@@H]2CO)[C@]2(C)N=C(/C(C)=C3N=C(/C=C4N=C1[C@@H](CCC(N)=O)C/4(C)C)[C@@H](CCC(N)=O)[C@]\\3(C)CC(N)=O)[C@@H](CCC(N)=O)[C@]2(C)CC(N)=O", "cytotoxicity call": "active"}
    ]}
  ]
}
